In the library only some 9.2% were active in any assay of this set; here they are far more common.
FLuc modulator: qHTS profiling assay for firefly luciferase inhibitor/activator using purifed enzyme and Km concentrations of substrates (counterscreen for miR-21 project); Luciferin 4-monooxygenase (Photinus pyralis), P08659; purified FLuc, Km substrates, luminescence inhibition; Potency, µM (series often up to 57.5 µM), most hits filed as inhibitors; 360,000 tested, 6.9% active; AID 588342, 2011; also: nearly all actives have a fitted effect of over 55% in size
Target sequence (P08659 whole entry, looked up): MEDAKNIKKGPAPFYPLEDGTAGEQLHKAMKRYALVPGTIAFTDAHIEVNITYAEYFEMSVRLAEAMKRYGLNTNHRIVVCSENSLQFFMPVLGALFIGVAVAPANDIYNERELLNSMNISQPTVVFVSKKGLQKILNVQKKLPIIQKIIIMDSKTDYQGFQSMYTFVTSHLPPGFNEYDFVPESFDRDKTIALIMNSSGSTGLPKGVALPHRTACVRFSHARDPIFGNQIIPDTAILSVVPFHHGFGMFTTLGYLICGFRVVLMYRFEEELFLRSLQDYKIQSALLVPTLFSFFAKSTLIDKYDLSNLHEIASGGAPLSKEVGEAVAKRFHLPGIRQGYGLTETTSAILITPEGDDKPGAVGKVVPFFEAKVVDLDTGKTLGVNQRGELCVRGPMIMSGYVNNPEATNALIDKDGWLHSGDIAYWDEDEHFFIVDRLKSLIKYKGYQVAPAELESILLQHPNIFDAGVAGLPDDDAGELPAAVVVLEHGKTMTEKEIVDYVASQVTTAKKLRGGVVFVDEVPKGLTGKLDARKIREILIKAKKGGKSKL
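Purified P. pyralis luciferase (10nM final) with 10uM D-luciferin and 10uM ATP (Km levels) in 50mM Tris acetate pH 7.5, 10mM Mg acetate, 0.01% Tween-20, 0.05% BSA; qHTS 6-point titration, ~60 µM downward; luminescence read.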
Rab9 promoter act: qHTS Assay for Rab9 Promoter Activators; Potency, µM (doses to about 9.22 µM), actives largely listed as activators; 320,000 tested, 2.8% active; Huh7 Rab9 promoter-luciferase reporter, luminescence, 24 h; also: nearly all actives have a fitted effect of over 60% in size
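Huh7 cells stably carrying Rab9 promoter–luciferase reporter, plated 1500 cells/well, compound added after 2 h and incubated 24 h at 37 °C; luciferase luminescence then read after 10 min with detection reagent.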
NPC1 prom act: qHTS Assay for NPC1 Promoter Activators; 320,000 tested, 2.4% active; Potency, µM (top dose mostly 9.22 µM), most hits filed as activators; Huh7 NPC1 promoter luciferase reporter, 24 h; AID 485313, 2010; also: nearly all actives have a fitted effect of over 60% in size
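Stably transfected Huh7 (NPC1 promoter→luciferase), 1500 cells/well in Opti-MEM + 10% FBS, 2 h settle, then compound 24 h at 37 °C. Luminescence after 10 min with Amplite reagent.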
ELG1 genotoxic: qHTS screen for small molecules that induce genotoxicity in human embryonic kidney (HEK293T) cells expressing luciferase-tagged ELG1; HEK293T ELG1-luciferase reporter, luminescence, 16 h; 330,000 tested, 1.3% active; AID 504466, 2011; Potency, µM (series often up to 46 µM), hits mostly activators; also: nearly all actives have a fitted effect of over 60% in size
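After overnight (16 hr) compound treatment at 37 °C, ELG1-luciferase HEK293T cells were lysed with ONE-Glo; luminescence quantified 30 min later at room temperature.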
ELG1 DNA repair: qHTS screen for small molecules that inhibit ELG1-dependent DNA repair in human embryonic kidney (HEK293T) cells expressing luciferase-tagged ELG1; 330,000 tested, 2.3% active; HEK293T ELG1-luciferase reporter, luminescence, 16 h; DNA damage induced by 5-fluorouridine; Potency, µM (titrated, usually from 46.1 µM), usual class: inhibitors; also: nearly all actives have a fitted effect of over 55% in size
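In this reporter screen, reduction of luminescence relative to DMSO vehicle indicated activity. Compounds and 5-fluorouridine were added together to 2,000 cells per well, incubated for 16 hr at 37 °C, then developed with ONE-Glo.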
SMN2 splice up: qHTS Assay for Enhancers of SMN2 Splice Variant Expression. HEK293 SMN2-luciferase splicing reporter, luminescence, 30-36 h. Potency, µM (doses to about 46.1 µM), hits mostly activators. 210,000 tested, 2.8% active. AID 1458, 2008; also: nearly all actives have a fitted effect of over 55% in size
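HEK293 cells carry an SMN2 […]–luciferase reporter in which exon 7 inclusion puts luciferase in frame. Cells were plated 10-12 h before compound addition, then incubated 30-36 h at 37C. ONE-Glo luminescence was read; sodium butyrate at 4.5 mM final served as control.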
Hits are given with their value; . = inactive; ? = inconclusive; / = not tested or not shown; [ ] = another dose, or the depositor's remark. Calls follow the shape of the dose curve; as a rule, active = well fitted curve in the direction sought with a large enough effect; inconclusive = small, poorly fitted or top-dose-only effect, or another doubt; inactive = no such curve, though single readings can be large; an effect the other way counts as inactive or inconclusive.

SMILES | FLuc modulator | Rab9 promoter act | NPC1 prom act | ELG1 genotoxic | ELG1 DNA repair | SMN2 splice up
COc1ccc(NC(=O)CSc2nc(C(C)C)nc3c2c(=O)n(C)c(=O)n3C)c(OC)c1 | . | . | . | . | . | /
COc1cccc(NC(=O)Nc2nnc(N3C(C)CCCC3C)s2)c1 (stereo not given) | 21.3µM | . | . | . | ? | /
CCc1c(CN2CCN(c3cccc(C)c3)C(C)C2)csc1C (stereo not given) | . | / | / | / | / | /
COC(=O)c1ccc2nc(Nc3nc4c(F)cc(F)cc4s3)sc2c1 | 5.4µM | . | . | ? | ? | .
COc1cc(NC(=O)CC2C(=O)N(c3ccc(Cl)cc3)C(=O)N2Cc2cccs2)cc(OC)c1 (stereo not given) | . | / | / | / | / | /
Nc1nnc(-c2cc3ccccc3oc2=O)s1 | ? | 1.6µM | ? | ? | ? | 18µM
Fc1ccccc1-c1nc(-c2ccccc2)no1 | 0.6µM | 2.8µM | 3.5µM | ? | ? | 11µM
COC(=O)C1CCN(C(=O)c2ccc3nccnc3c2)CC1 | . | . | . | . | . | /
COc1ccc(CC(=O)Nc2ccc(S(=O)(=O)N3CCC(C)CC3)cc2)c(OC)c1 | . | . | . | . | ? | /
Cc1cc(C(=O)N2CCN(c3cccc(C)c3C)CC2)c2c(C)nn(-c3ccccc3)c2n1 | . | / | / | / | / | /
Cc1cc(NC(=O)C2CCCC2)nc2c1c(=O)oc1ccccc12 | . | . | . | . | 21µM | .
Cc1nc(-c2ccc(Cl)cc2)sc1C1(C)CC(c2cccnc2)=NO1 (stereo not given) | 17µM | ? | ? | ? | ? | /
O=c1[nH]c2ccc(F)cc2[nH]c1=O | . | . | . | . | . | .
Fc1cccc2sc(Nc3nc4c(F)cccc4s3)nc12 | 4.26µM | ? | ? | . | . | 15.8µM
CCOC(=O)C1=C(Cc2ccc(OC)cc2)C(=O)c2ccccc2C1=O | 11µM | . | . | . | . | .
COCCCNC(=O)CCc1c(C)nc2cc(-c3ccc(Cl)cc3)nn2c1C | ? | / | / | / | / | .
COc1ccc(NC(=O)CN(C)C(=O)c2ccccc2Sc2ncnc3sc(C)c(C)c23)cc1 | . | . | . | . | 16µM | /
Clc1cccc(Nc2nc(-c3ccncc3)cs2)c1 | . | . | . | . | . | /
Cc1ccc(-c2csc(NC(=O)c3ccco3)n2)cc1C | 8.5µM | 4µM | 2.2µM | ? | ? | /
O=C(O)COc1ccc(/C=C/c2ccc3cccc([N+](=O)[O-])c3n2)cc1 | 2.7µM | . | . | . | . | .
Cc1ccc(NC(=O)Nc2ccccc2C(=O)NCc2ccccc2)cc1 | 4.78µM | . | . | ? | ? | .
Cc1cc(NC(=O)/C=C/c2ccccc2)no1 | 12µM | 2.8µM | ? | ? | ? | ?
COc1ccccc1C(=O)NC(=O)COC(=O)c1nc2nc(C)cc(C)n2n1 | . | . | . | . | ? | /
O=c1[nH]c(-c2ccc(Cl)cc2)nc(=S)[nH]1 | ? | . | . | . | . | /
CC(C)(C)OC(=O)NCCC(=O)N/N=C/c1cccc2cccnc12 | . | . | . | . | ? | /
SMILES | FLuc modulator | Rab9 promoter act | NPC1 prom act | ELG1 genotoxic | ELG1 DNA repair | SMN2 splice up
Cc1nc2ccc(S(=O)(=O)Nc3cccc(-c4nc5cccnc5s4)c3C)cc2s1 | ? | . | . | . | . | .
Cc1ccc(C)c(N2CCN(c3nc4ccccc4c4nc(-c5cccnc5)nn34)CC2)c1 | . | / | / | / | / | .
CC(=O)c1ccc(NC(=O)C2CCN(S(=O)(=O)c3ccc4[nH]c5c(c4c3)CCCCC5)CC2)cc1 | . | / | / | / | / | /
CC(C)Sc1nnc(Nc2ccccc2)s1 | 15µM | 2µM | 4µM | ? | ? | .
CCOC(=O)c1ccc(NC(=O)CSc2cn(CC(=O)N3CCCC3)c3ccccc23)cc1 | . | / | / | / | / | /
CCCN(C(=O)CSCc1c(C)noc1C)c1c(N)n(Cc2ccccc2)c(=O)[nH]c1=O | . | . | . | . | . | /
COc1ccc(NC(=O)C2CCCN(S(=O)(=O)c3cccs3)C2)cc1 (stereo not given) | . | / | / | / | / | .
Cc1nn(-c2ccccc2)c(C)c1/C=N/NC(=O)c1cc(-c2ccc(Br)s2)[nH]n1 | ? | . | . | . | 8.2µM | .
CC(C)CNC(=O)C1CCN(Cc2ccc(OCc3ccccc3)cc2)CC1 | 17µM | ? | . | . | ? | ?
COC1=C(Nc2ccc(O)cc2)C(=O)c2ccccc2C1=O | ? | . | . | . | . | .
CCOC(=O)N1CCC(NC(=O)Cn2cc3c(n2)CCC(C)C3)CC1 (stereo not given) | . | . | . | . | . | .
CCCNC(=O)c1n[nH]c2c1CC(C(C)(C)CC)CC2 (stereo not given) | ? | . | . | . | . | /
Cc1c(/C=C/C(=O)c2ccc(Cl)s2)cnn1C | 1.5µM | ? | ? | ? | ? | .
CC(=O)c1ccc(NC(=O)CCc2nnc3ccc(N4CCC5(CC4)OCCO5)nn23)cc1 | ? | . | . | ? | ? | /
Cc1ccc(-c2csc(NC(=O)N3CCOCC3)n2)cc1 | 27µM | . | . | ? | . | .
O=C(Cn1cnc2c(nc3n2CCCCC3)c1=O)Nc1ccc(F)cc1 | . | / | / | / | / | /
O=C(N/N=C/c1ccco1)Nc1ccccc1 | 19µM | 4µM | 3.2µM | ? | ? | /
O=C(Nc1ccc2ccccc2c1)c1cc(F)c(F)cc1Cl | 3.38µM | ? | 2µM | ? | ? | /
O=C(COC(=O)CN1C(=O)NC2(CCCC2)C1=O)Nc1c(Cl)cccc1C(F)(F)F | . | . | . | . | . | /
COCCN1CCc2nc(SCC(=O)Nc3ccc(C)c(Cl)c3)[nH]c(=O)c2C1 | . | / | / | / | / | /
O=C(NC(=S)NC(c1ccccc1)c1ccncc1)c1ccccc1 (stereo not given) | . | . | . | . | 18µM | .
Cc1ccc2c(COC(=O)c3ccccc3Br)cc(=O)oc2c1 | 2.7µM | . | ? | 15µM | ? | /
CCCCCCCCCCCCCCCCCCc1ccc(C(=O)/C=C/C(=O)O)cc1 | / | / | / | / | / | .
CCN(CC)S(=O)(=O)c1cccc(-c2nnc(SCCCC(=O)c3ccccc3)o2)c1 | ? | . | . | . | ? | .
COc1cc(/C=C(/C(=O)c2cccs2)c2nc3ccccc3[nH]2)ccc1O | 6.75µM | . | . | . | ? | .
CCCN1C2CCCC1CC(NC(=O)C1CCCCC1)C2 (stereo not given) | . | . | . | . | . | .
O=C(CCl)N(c1ccccc1)C1CCCCC1 | . | . | . | . | 16.4µM | .
COc1ccc(-c2cc3c(=O)n(CC(=O)Nc4cccc(Cl)c4)ncn3n2)cc1 | . | . | . | . | ? | /

Screens (PubChem BioAssay)
